For experiment [1], the system named is PRMT1 (protein arginine N-methyltransferase 1). Briefly: small molecules binding arginine methyltransferase PRMT1 – biochemical, small-molecule microarray, 635 nm fluorescence, primary screen (AID 1088).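 Further: binding of Prmt1 protein to compounds spotted on small-molecule microarray slides.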 Particulars: higher = more signal.
Experiment [2] is described as follows: growth effects on S. cerevisiae YJM789 – YJM789 clinical isolate, OD600, 24 h, basal, primary screen (AID 1089).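 Further: growth of clinical yeast isolate S. cerevisiae YJM 789 seeded 1000 cells per well; test concentration not given here.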 Particulars: higher = more signal, called active from +8 up or from −8 down.
Experiment [3] in a line: S. pombe growth modifiers, basal conditions – strain 972, OD600, 24 h, no modulator, primary screen (AID 1090).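 Further: basal condition with compound alone and no growth modifier present; test concentration not given here.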 As to conditions: S. pombe 972 growth, higher = more signal, called active from +8 up or from −8 down.
Experiment [4] in a line: budding yeast growth modifiers under rapamycin – strain BY4716, OD600, 96 h, primary screen (AID 1091). Further: test concentration not given here. As to conditions: S. cerevisiae BY4716 + rapamycin, higher = more signal, called active from +8 up or from −8 down.
Experiment [5] deals with Torsin-1A-interacting protein 2 (Homo sapiens) (UniProt Q8NFQ8). Briefly: small molecules binding lysate-expressed LULL1 – cell lysate, human LULL1 lysate, 635/667 nm fluorescence, primary screen (AID 1092).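 Further: probe is lysate of COS7 cells overexpressing human LULL1; score merges per-feature 667 nm fluorescence with signal-to-noise.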 As to conditions: small-molecule microarray, hLULL1 lysate binding, 635 nm fluorescence; higher = more signal.
The nature of experiment [6]: optical density change of DRC41 E. coli – strain DRC41, OD650, 24 h, E. coli filamentation project, primary screen (AID 1093).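 Further: MC1000 strain lacking acrAB efflux and sulA so SOS filamentation is blocked; test concentration not given here.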 As to conditions: E. coli DRC41 growth, higher = more signal, called active from +8 up or from −8 down.
Experiment [7] is described as follows: probe aLefty2 binding to arrayed compounds – biochemical, biotinylated probe, 635/667 nm fluorescence, primary screen (AID 1094).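 Further: score merges spot fluorescence near 667 nm with spot signal-to-noise ratio.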 As to conditions: small-molecule microarray, higher = more signal.
Experiment [8] concerns Noggin (protein binding on small-molecule microarray). Briefly: small molecules binding Noggin protein – biochemical, 635/667 nm fluorescence, primary screen (AID 1095).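 Further: score merges 667 nm feature fluorescence with signal to noise over triplicate slides.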 As to conditions: 635 nm fluorescence, higher = more signal.
For experiment [9], the target named is Neurogenic locus notch homolog protein 3 (Homo sapiens) (UniProt Q9UM47). Briefly: small molecules binding NOTCH3 protein – biochemical, 635/667 nm fluorescence, primary screen (AID 1096). As to conditions: small-molecule microarray, 635 nm fluorescence, higher = more signal.
Experiment [10] is described as follows: probe aEGFR binding to arrayed compounds – biochemical, biotinylated probe, 635/667 nm fluorescence, primary screen (AID 1097).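 Further: probe is a biotinylated anti-EGFR antibody binding compounds printed on slides; score combines fluorescence near 667 nm and signal to noise of each spot.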 As to conditions: small-molecule microarray, higher = more signal.
The subject of experiment [11] is Plasmodium falciparum Sir2 (PF13_0152, Sir2A). Briefly: Plasmodium falciparum Sir2A binding compounds – biochemical, small-molecule microarray, 635 nm fluorescence, primary screen (AID 1098).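 Further: score merges spot fluorescence intensity with its signal-to-noise ratio.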 As to conditions: fluorescence 635 nm, higher = more signal.
Experiment [12] is described as follows: probe aDKK1 binding to arrayed compounds – biochemical, biotinylated probe, 635/667 nm fluorescence, primary screen (AID 1099).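 Further: score merges 667nm spot fluorescence with signal to noise across triplicate slides; reference of the scale not given here.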 Particulars: small-molecule microarray, higher = more signal.
A short description of experiment [13]: probe aCHRDL2 binding to arrayed compounds – biochemical, biotinylated probe, 635/667 nm fluorescence, primary screen (AID 1100). As to conditions: small-molecule microarray, higher = more signal.
Experiment [14] is described as follows: change in splice reporter luminescence, either direction, cell-based, HEK293, spliceosome inhibition project, primary screen (AID 1101).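 Further: HEK293 cells carrying a splicing-competent luciferase reporter gene; test concentration not given here.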 As to conditions: HEK293 splicing luciferase reporter, 24 h, higher = more signal, called active from +8 up or from −8 down.
The target in experiment [15] is Fibroblast growth factor 10 (Homo sapiens) (UniProt O15520). Briefly: compounds binding fibroblast growth factor 10 – biochemical, small-molecule microarray, 635 nm fluorescence, primary screen (AID 1102). Particulars: FGF10 binding, fluorescence 635 nm, higher = more signal.
Experiment [16] relates to glycogen synthase kinase-3 (GSK3A per assay name; protocol says GSK3B). Briefly: compounds binding glycogen synthase kinase-3 – biochemical, small-molecule microarray, 635 nm fluorescence, GSK3A, primary screen (AID 1103). Further: the record names both GSK3A and GSK3B. As to conditions: fluorescence 635 nm, higher = more signal.
Experiment [17] deals with Epidermal growth factor receptor (Homo sapiens) (UniProt P00533). Briefly: compounds binding epidermal growth factor receptor – biochemical, small-molecule microarray, 635 nm fluorescence, primary screen (AID 1104).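 Further: score merges 667 nm emission intensity with spot signal to noise over triplicate slides.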 As to conditions: EGFR binding, higher = more signal.
The target in experiment [18] is Follistatin-related protein 3 (Homo sapiens) (UniProt O95633). Briefly: compounds binding follistatin-related protein 3 – biochemical, small-molecule microarray, 635 nm fluorescence, primary screen (AID 1105).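 Further: score merges emission near 667 nm and signal to noise per printed spot across three slides.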 As to conditions: FSTL3 binding, higher = more signal.
Experiment [19] addresses Dickkopf-related protein 1 (Homo sapiens) (UniProt O94907). Briefly: small molecules binding DKK1 protein – biochemical, small-molecule microarray, 635 nm fluorescence scan, primary screen (AID 1106).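 Further: score merges emission near 667 nm with signal to noise over three replicate slides.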 Particulars: higher = more signal.
For experiment [20], the system named is Inhibin beta A chain (activin A). Briefly: small molecules binding activin A – biochemical, small-molecule microarray, 635 nm fluorescence scan, primary screen (AID 1107).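 Further: mouse activin A protein probed at 4.33 µg/mL on printed slides; score merges bound-protein fluorescence near 667 nm with spot signal-to-noise.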 As to conditions: INHBA, higher = more signal.

The source made the active and inactive calls.

Sequence of Epidermal growth factor receptor (Homo sapiens) (P00533 whole entry, looked up): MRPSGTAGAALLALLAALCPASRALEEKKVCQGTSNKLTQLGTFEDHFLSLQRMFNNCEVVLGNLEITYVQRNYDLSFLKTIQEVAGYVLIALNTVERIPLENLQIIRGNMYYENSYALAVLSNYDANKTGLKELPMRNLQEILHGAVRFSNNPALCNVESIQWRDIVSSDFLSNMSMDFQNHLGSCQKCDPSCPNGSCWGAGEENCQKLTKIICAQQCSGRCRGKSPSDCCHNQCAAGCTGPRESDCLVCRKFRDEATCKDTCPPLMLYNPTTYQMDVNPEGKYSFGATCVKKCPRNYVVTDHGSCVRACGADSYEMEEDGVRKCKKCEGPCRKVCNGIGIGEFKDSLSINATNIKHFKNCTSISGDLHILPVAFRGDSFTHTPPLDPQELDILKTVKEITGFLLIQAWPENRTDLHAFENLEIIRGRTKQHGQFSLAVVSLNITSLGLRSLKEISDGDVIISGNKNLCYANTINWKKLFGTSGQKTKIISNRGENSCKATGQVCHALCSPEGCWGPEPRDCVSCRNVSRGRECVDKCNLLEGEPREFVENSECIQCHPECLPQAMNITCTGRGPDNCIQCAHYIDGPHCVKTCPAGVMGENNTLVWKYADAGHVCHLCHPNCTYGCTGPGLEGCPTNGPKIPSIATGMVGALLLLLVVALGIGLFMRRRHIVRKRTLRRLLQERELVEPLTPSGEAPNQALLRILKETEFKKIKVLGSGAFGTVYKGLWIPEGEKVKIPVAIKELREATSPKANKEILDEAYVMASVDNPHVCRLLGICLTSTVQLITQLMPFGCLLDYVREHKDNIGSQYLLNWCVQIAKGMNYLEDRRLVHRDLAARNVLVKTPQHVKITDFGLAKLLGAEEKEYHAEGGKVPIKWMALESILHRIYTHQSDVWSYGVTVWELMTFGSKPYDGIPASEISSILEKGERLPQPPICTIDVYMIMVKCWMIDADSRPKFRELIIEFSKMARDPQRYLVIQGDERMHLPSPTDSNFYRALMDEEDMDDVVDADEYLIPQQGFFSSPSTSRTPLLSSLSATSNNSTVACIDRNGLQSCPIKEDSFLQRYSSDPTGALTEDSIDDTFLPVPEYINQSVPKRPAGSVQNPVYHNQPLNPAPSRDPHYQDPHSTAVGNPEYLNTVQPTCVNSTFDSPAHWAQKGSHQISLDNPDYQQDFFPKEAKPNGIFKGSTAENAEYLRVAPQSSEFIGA
Sequence of Neurogenic locus notch homolog protein 3 (Homo sapiens) (Q9UM47 whole entry, looked up): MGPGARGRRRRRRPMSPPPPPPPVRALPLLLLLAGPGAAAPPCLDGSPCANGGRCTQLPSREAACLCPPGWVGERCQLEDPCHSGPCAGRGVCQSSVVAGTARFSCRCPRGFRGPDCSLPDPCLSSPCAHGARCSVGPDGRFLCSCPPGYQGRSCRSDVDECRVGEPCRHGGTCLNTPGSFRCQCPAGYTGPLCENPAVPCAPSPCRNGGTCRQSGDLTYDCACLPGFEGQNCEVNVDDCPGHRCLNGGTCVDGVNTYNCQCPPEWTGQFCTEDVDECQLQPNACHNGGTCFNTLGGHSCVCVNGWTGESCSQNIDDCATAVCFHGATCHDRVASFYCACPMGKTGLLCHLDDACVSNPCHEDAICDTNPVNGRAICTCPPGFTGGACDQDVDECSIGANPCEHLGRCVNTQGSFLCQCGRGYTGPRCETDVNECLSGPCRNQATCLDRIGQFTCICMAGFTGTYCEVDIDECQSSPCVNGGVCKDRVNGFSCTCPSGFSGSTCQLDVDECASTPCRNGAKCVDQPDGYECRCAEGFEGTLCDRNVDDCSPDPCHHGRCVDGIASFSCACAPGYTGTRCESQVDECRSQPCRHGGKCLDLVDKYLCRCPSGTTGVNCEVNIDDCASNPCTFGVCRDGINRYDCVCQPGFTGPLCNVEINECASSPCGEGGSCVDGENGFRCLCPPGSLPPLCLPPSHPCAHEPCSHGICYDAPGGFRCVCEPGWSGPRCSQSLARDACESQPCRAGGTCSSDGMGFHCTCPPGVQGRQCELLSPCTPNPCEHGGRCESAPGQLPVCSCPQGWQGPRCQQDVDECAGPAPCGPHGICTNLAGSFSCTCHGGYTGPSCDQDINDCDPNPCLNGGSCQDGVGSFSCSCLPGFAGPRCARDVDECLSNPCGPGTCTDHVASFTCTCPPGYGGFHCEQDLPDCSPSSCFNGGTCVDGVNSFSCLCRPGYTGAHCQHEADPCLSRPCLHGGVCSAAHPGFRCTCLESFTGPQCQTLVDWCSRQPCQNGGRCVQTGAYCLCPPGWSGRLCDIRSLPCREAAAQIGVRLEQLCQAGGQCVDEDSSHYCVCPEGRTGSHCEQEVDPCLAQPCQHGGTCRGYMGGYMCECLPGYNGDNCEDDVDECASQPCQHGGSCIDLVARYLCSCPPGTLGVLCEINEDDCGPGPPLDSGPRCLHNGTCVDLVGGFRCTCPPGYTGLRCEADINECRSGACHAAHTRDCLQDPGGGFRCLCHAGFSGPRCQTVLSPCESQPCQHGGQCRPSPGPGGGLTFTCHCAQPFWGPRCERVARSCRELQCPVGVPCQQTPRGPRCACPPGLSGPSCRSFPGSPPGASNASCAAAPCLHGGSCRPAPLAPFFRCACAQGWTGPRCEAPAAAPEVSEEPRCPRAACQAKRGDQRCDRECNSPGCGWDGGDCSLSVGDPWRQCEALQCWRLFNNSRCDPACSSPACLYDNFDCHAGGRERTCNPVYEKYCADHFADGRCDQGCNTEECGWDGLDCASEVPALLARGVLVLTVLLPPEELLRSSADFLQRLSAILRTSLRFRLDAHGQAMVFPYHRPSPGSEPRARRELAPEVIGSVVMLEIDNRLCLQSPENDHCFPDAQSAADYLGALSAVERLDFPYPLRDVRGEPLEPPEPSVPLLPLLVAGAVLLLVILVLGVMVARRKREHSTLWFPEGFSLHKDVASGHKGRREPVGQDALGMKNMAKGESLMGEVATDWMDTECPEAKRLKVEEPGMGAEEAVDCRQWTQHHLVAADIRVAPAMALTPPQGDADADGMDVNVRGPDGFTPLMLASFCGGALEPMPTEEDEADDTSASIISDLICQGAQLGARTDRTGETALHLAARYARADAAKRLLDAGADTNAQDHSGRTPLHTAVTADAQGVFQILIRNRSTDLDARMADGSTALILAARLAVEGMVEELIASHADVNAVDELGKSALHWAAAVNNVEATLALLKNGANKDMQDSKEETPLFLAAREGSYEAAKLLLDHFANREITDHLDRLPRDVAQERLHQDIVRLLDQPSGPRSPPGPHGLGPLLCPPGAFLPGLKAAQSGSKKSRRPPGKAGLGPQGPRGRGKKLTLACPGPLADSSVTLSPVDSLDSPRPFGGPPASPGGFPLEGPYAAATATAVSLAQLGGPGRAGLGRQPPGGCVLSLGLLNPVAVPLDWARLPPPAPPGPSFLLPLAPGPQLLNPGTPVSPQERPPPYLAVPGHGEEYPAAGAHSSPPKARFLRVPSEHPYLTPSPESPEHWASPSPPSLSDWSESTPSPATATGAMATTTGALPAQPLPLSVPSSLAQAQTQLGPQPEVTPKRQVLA
Sequence of Torsin-1A-interacting protein 2 (Homo sapiens) (Q8NFQ8 whole entry, looked up): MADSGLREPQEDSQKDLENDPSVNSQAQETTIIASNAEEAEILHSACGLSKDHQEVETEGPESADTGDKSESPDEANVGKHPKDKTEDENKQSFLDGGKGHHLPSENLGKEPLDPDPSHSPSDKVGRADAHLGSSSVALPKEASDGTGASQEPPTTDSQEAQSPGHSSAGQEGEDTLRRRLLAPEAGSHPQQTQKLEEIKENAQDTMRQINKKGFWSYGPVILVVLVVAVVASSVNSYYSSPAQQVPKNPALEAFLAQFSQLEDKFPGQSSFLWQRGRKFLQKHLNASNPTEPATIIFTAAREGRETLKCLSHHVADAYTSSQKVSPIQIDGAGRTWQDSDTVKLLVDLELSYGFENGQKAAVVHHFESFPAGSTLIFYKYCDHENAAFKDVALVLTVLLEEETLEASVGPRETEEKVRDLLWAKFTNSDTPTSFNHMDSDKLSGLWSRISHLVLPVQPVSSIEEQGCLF
Sequence of Dickkopf-related protein 1 (Homo sapiens) (O94907 whole entry, looked up): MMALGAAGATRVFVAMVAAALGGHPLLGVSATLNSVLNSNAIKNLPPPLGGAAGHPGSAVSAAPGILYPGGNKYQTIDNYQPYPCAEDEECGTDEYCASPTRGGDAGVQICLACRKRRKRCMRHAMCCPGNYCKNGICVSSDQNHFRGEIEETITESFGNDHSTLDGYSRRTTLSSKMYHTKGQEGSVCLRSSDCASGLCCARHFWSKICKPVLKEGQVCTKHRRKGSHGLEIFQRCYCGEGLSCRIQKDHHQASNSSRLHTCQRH
Sequence of Fibroblast growth factor 10 (Homo sapiens) (O15520 whole entry, looked up): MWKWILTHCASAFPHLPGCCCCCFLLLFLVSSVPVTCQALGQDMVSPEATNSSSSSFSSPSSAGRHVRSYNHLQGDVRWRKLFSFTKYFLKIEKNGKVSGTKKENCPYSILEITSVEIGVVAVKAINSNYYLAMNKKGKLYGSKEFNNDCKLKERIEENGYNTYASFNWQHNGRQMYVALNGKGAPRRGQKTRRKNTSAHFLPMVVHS
Sequence of Follistatin-related protein 3 (Homo sapiens) (O95633 whole entry, looked up): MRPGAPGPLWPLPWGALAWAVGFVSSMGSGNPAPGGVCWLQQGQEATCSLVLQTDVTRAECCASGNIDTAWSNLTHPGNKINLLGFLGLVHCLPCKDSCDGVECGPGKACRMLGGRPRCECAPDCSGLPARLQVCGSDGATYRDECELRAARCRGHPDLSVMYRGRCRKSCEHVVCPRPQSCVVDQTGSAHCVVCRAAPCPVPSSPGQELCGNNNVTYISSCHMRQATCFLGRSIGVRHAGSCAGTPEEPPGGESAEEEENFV

On to `CO[C@]12C=C(Br)[C@@H](C[C@@H]1c1ccccc1)[C@@]1(CO1)C2=O`, for which the composite z-score in [1] was -0.167; in [5] it was -0.132; in experiment [7] it was -0.2; in experiment [8], 0.706; in experiment [9] it was 0.243; in [10], -0.14. Also, the composite z-score in [11] was 0.165; in experiment [12], -0.301; in experiment [13], -0.708; in experiment [15] it was 0.342; in [16], 0.497; in experiment [17] it was 0.496. In addition, the composite z-score in [18] amounted to 0.615; in experiment [19], 0.791; in [20], 0.737. Also, the z-score in [2] is -0.0474 (inactive); in experiment [3], -4.38 (inactive); in experiment [4] it was -0.208 (inactive); in [6], 2.43 (inactive); in experiment [14] it was -0.0249 (inactive).

Regarding `C=C(COC)/C(=C/C[C@@H](OC(=O)c1ccncc1)c1ccc(OCCO)cc1)c1cc(C(=O)OC)ccc1OC`, the composite z-score in experiment [1] is 1.57; in experiment [5] it was 2.75; in experiment [7] it was -0.0903; in [8], 0.861; in experiment [9], 1.12; in experiment [10], -0.0129. For the same molecule, the composite z-score in experiment [11] stood at 1.3; in [12] it was 0.318; in [13] it was 0.421; in experiment [15] it was 0.635; in [16] it was 1.25; in experiment [17], 0.16. Moreover, the composite z-score in [18] came out at 0.461; in [19] it was 0.214; in [20], 0.147. The z-score in [2] is -1.08 (inactive); in experiment [3], -2.06 (inactive); in experiment [4] it was -1.83 (inactive); in experiment [6], 2.15 (inactive); in [14] it was -1.43 (inactive).

For the molecule `CCC#CCN(Cc1ccccc1Br)[C@H](/C=C/c1ccccc1)[C@@H](O)Cc1ccccc1`, the composite z-score was -0.394 in experiment [1]; 1.22 in experiment [5]; 0.136 in [7]; -1.78 in experiment [8]; -1.11 in experiment [9]; -0.458 in experiment [10]. Moreover, the composite z-score in experiment [11] was 0.193; in experiment [12] it was 0.0099; in experiment [13], 1.28; in [15], -0.89; in [16], -0.688; in [17] it was -1.53. In addition, the results for the composite z-score in experiment [18], in experiment [19] and in experiment [20] were -1.81, -1.6 and 1.05, respectively. For the same molecule, the z-score in [2] was 0.629 (inactive); in [3], 0.266 (inactive); in [4] it was 1.12 (inactive); in experiment [6] it was 0.567 (inactive); in experiment [14], -1.89 (inactive).

For the molecule `CC(C)[Si]1(C(C)C)OCc2cc(C3CC3)nc(-c3ccccc3)c21`, the composite z-score in [1] is 0.168; in experiment [5] it was -0.431; in [7], -0.142; in [8], -0.246; in experiment [9] it was -0.802; in [10], -0.216. Moreover, the composite z-score is 0.0305 in experiment [11]; -0.294 in [12]; 0.525 in [13]; -0.395 in experiment [15]; -1.24 in [16]; -0.385 in experiment [17]. Moreover, the composite z-score is -0.708 in [18], -0.342 in experiment [19] and 1.21 in [20]. Besides, the z-score in experiment [2] is -0.604 (inactive); in experiment [3] it was -3.7 (inactive); in [4], -1.39 (inactive); in experiment [6], 2.13 (inactive); in experiment [14] it was -2.27 (inactive).

On to `O=C1OCC=C[C@H]2OC34C=CCN(Cc5ccccc5)C(=O)[C@H]3N(CCO)C(=O)[C@@H]4[C@@H]12` (stereo not given in full), for which the composite z-score is 0.409 in experiment [1]; 2.08 in experiment [5]; -0.232 in experiment [7]; -1.41 in experiment [8]; -0.159 in [9]; -0.172 in [10]. In addition, the composite z-score is 1.89 in [11]; -0.227 in [12]; 0.679 in experiment [13]; -1.09 in experiment [15]; -1.46 in experiment [16]; -0.435 in experiment [17]. Moreover, the composite z-score was -0.596 in experiment [18], -0.965 in experiment [19] and 0.0484 in [20]. Moreover, the z-score in experiment [2] is -0.308 (inactive); in [3], 0.176 (inactive); in experiment [4], -1.17 (inactive); in experiment [6], 2.13 (inactive); in [14], -0.632 (inactive).
